# Laboratory results taken from the supplement of paper PMC7366291.
# Where a name gives a salt, the structure may show the parent alone. ± gives the standard deviation or the standard deviation of the averaged measurements.
# Experiments:
# Conditions in all cases: 25 µM; exposure: 24-48 hpf
# [1] = tested on: Danio rerio Tg(wt1b:EGFP) embryo, pronephros; experiment: glomerular separation, fold change vs DMSO control; higher = glomeruli further apart (abnormal)
# How it was run: (§1)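 Each feature value is a fold change relative to the mean of same-day DMSO-treated embryos. Embryos of the Tg(wt1b:EGFP) zebrafish line, dechorionated, received 25 μM compound in 0.5% DMSO from 24 to 48 hpf at 28.5°C, in HEPES-buffered E3 with 0.003% PTU. Distances and angles were computed by a Fiji macro from 16 manually set reference points on maximum projections of dorsal pronephros images, and values beyond 2 SD of the feature mean were removed.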
# [2] = tested on: Danio rerio Tg(wt1b:EGFP) embryo, pronephros; experiment: glomerular width (mean of left and right), fold change vs DMSO control; higher = wider glomerulus
# How it was run: as §1
# [3] = tested on: Danio rerio Tg(wt1b:EGFP) embryo, pronephros; experiment: fraction of imaged embryos annotated as normal kidney; higher = less nephrotoxic; extreme values may be limits of the assay
# How it was run: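 Tricaine-anaesthetised Tg(wt1b:EGFP) zebrafish larvae were oriented dorsally in agarose-filled 96-well plates, and their pronephroi were recorded by widefield fluorescence at 470 nm in 10 z-slices. Before this, the dechorionated embryos had been exposed in 12-well plates to 25 μM compound in 0.5% DMSO and 5 mM HEPES-buffered E3 with 0.003% PTU, from 24 to 48 hpf at 28.5°C. Maximum projections were annotated manually for each embryo, and the read-out is the fraction per treatment classed as normal kidney.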
# [4] = tested on: Danio rerio Tg(wt1b:EGFP) embryo, pronephros; experiment: pronephric angle neck segment to proximal convoluted tubule (mean of left and right), fold change vs DMSO control; higher = larger pronephric angle
# How it was run: as §1
SMILES,glomerular separation [1],glomerular width [2],fraction of imaged embryos annotated as normal kidney [3],pronephric angle neck segment [4]
CN1C(=O)OC(C)(C)C1=O [Trimethadione],0.837 ± 0.27,0.996 ± 0.064,0.75,0.935 ± 0.026
CCn1cc(C(=O)O)c(=O)c2cc(F)c(N3CCNCC3)cc21 [Norfloxacin],0.828 ± 0.22,1.05 ± 0.037,1,0.9433 ± 0.0086
CCCCCCCCNC(C)C(O)c1ccc(SC(C)C)cc1 (configuration not stated) [Suloctidil],4.23 ± 2.2,0.877 ± 0.029,0,1.48 ± 0.033
COc1ccc2c(c1)c(CC(=O)OCC(=O)O)c(C)n2C(=O)c1ccc(Cl)cc1 [Acemetacin],1.28 ± 0.69,1.04 ± 0.027,0.917,1.08 ± 0.039
O=C(NC(Cc1cc(=O)[nH]c2ccccc12)C(=O)O)c1ccc(Cl)cc1 (configuration not stated) [Rebamipide],0.748 ± 0.25,0.942 ± 0.061,0.917,0.972 ± 0.034
Nc1nc(N)c2nc(-c3ccccc3)c(N)nc2n1 [Triamterene],1.02 ± 0.42,0.902 ± 0.0063,0.75,0.935 ± 0.046
C#C[C@]1(O)CC[C@H]2[C@@H]3CCC4=Cc5oncc5C[C@]4(C)[C@H]3CC[C@@]21C [Danazol],3.7 ± 1.5,0.592 ± 0.0074,0,1.1 ± 0.12
CN1CCCC(CC2c3ccccc3Sc3ccccc32)C1 (configuration not stated) [Metixene hydrochloride],0.961 ± 0.25,1 ± 0.021,1,0.953 ± 0.044
NS(=O)(=O)c1cc(C(=O)O)cc(N2CCCC2)c1Oc1ccccc1 [Piretanide],1.08 ± 0.68,1.02 ± 0.048,0.917,1.03 ± 0.038
NNc1nncc2ccccc12 [Hydralazine hydrochloride],1.14 ± 0.53,1.04 ± 0.041,0.818,1.02 ± 0.039
CC(C)(Oc1ccc(C2CC2(Cl)Cl)cc1)C(=O)O (configuration not stated) [Ciprofibrate],1.25 ± 0.62,0.934 ± 0.023,0.818,1.082 ± 0.0058
Nc1cc(-c2ccncc2)c[nH]c1=O [Amrinone],0.609 ± 0.23,1.01 ± 0.036,0.917,0.969 ± 0.014
COc1cc(N)c(Cl)cc1C(=O)NC1CCN(Cc2ccccc2)CC1 [Clebopride maleate],0.962 ± 0.3,0.9245 ± 0.0057,0.917,0.912 ± 0.027
